Experiment [1] can be described thus: qHTS assay to test for compound auto fluorescence at 535 nm (green) in HEK293 cells (AID 720680). For orientation: Quantitative high-throughput screening tests each substance at several concentrations.
Experiment [2] is described as follows: qHTS assay to test for compound auto fluorescence at 460 nm (blue) in HEK293 cell free culture (AID 720681). A digest of the protocol:
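Test compounds were pinned into cell-free culture medium (DMEM with 10% FBS) and fluorescence was read directly at Ex/Em 405/460 nm. Signals were expressed as fluorescence equivalents of triamterene, with DMSO vehicle as control.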

Experiment [3] is described as follows: qHTS assay to test for compound auto fluorescence at 535 nm (green) in HEK293 cell free culture (AID 720682). The gist of the method:
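Cell-free medium (DMEM, 10% FBS) receives compound or DMSO by pintool. Plate read directly at Ex 485/Em 535 nm. Signal converted to fluorescein equivalency.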

Experiment [4] in a line: qHTS assay to test for compound auto fluorescence at 590 nm (red) in HEK293 cell free culture (AID 720683). Note: potency is the fitted concentration of half-maximal effect. A digest of the protocol:
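Tox21 10K library compounds were pinned into cell-free DMEM with 10% FBS and fluorescence was read at excitation 540 nm. Activity is expressed as Rose Bengal sodium equivalency.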

A short description of experiment [5]: qHTS assay to test for compound auto fluorescence at 590 nm (red) in HepG2 cell free culture (AID 720684). Note: potency is the fitted concentration of half-maximal effect. The gist of the method: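 Red fluorescence (540 nm excitation, 590 nm emission) was measured after compound transfer into cell-free MEM supplemented with 10% FBS. Values are equivalencies against Rose Bengal sodium.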
A short description of experiment [6]: qHTS assay to test for compound auto fluorescence at 460 nm (blue) in HepG2 cell free culture (AID 720685). A digest of the protocol: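 Compound (23 nL) or DMSO pinned into cell-free MEM with 10% FBS; blue fluorescence read at 405/460 nm excitation/emission, expressed as auto-fluorescence equivalency to triamterene.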
A short description of experiment [7]: qHTS assay to test for compound auto fluorescence at 535 nm (green) in HepG2 cell free culture (AID 720686).
Experiment [8] in a line: qHTS assay to test for compound auto fluorescence at 460 nm (blue) in HepG2 cells (AID 720687). The gist of the method: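 Cells (2,000/well in MEM with 10% FBS) attached overnight at 37 C, then were exposed to compound or DMSO for 1 hr at 37 C, 5% CO2. Fluorescence read at Ex/Em 405/460 nm, expressed as triamterene-equivalent signal.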

Active and inactive are the calls of the source. Calls come from the whole dose curve; as a rule, active = well fitted curve in the direction sought with a large enough effect in the repeat runs; inconclusive = weak or mixed curves; inactive = flat fitted curve, though single readings scatter.
Tags give direction and shape of the fitted curve or compound fluorescence and quenching.

`CN1[C@@H]2CCC[C@H]1CC(NC(=O)c1nn(C)c3ccccc13)C2` (some centres undefined): the Potency entry in experiment [1], in experiment [2], in experiment [3], in experiment [4], in experiment [5] and in experiment [7] was “inactive” in each case. For the same molecule, the molecule was called inactive in experiment [6] and in experiment [8].
`CC(CN(C)C)CN1c2ccccc2S(=O)(=O)c2ccccc21` (centres undefined): the Potency entry in experiment [1], in experiment [2], in experiment [3], in experiment [4], in experiment [5] and in experiment [7] was “inactive” in each case. In addition, the result in experiment [6] and in experiment [8] was inactive.
On to `Cc1ccc(S(=O)(=O)NC(=O)N[C@@H](C)Cc2ccccc2)cc1`, for which the Potency result in experiment [1], in experiment [2], in experiment [3], in experiment [4], in experiment [5] and in experiment [7] was “inactive” throughout. Also, the molecule was classed as inactive in experiment [6] and in experiment [8].
As to `O=C(O)c1c(Cl)c(Cl)c(Cl)c(Cl)c1-c1c2cc(I)c(=O)c(I)c-2oc2c(I)c(O)c(I)cc12`, the Potency result in experiment [1], in experiment [2], in experiment [3] and in experiment [7] was “inactive” each time. The Potency in experiment [4] and in experiment [5] was 11.2 µM [fluorescent] (active) throughout. In addition, the call in experiment [6] and in experiment [8] was inactive.
On to `CN(C)CCOc1ccccc1Cc1ccccc1` (tested in a mixture with another compound), for which the Potency entry in experiment [1], in experiment [2], in experiment [3], in experiment [4], in experiment [5] and in experiment [7] was “inactive” in each case. Besides, the call in experiment [6] was inactive.
Regarding `CC(=O)[C@@]1(O)CC[C@H]2[C@@H]3C=C(Cl)C4=CC(=O)CC[C@]4(C)[C@H]3CC[C@@]21C`, the Potency result in experiment [1], in experiment [2], in experiment [3], in experiment [4], in experiment [5] and in experiment [7] was “inactive” throughout. Besides, the outcome in experiment [6] and in experiment [8] was inactive.
Consider `O=P(O)(O)OC[C@H](O)CO`, for which the Potency result in experiment [1], in experiment [2], in experiment [3], in experiment [4], in experiment [5] and in experiment [7] was “inactive” in each case. The outcome in experiment [6] and in experiment [8] was inactive.
Regarding `COc1ccc(C2NC(=S)N3C(c4ccc(OC)c(OC)c4)NC(=S)N23)cc1OC` (centres undefined), the Potency result in experiment [1], in experiment [2], in experiment [3], in experiment [4], in experiment [5] and in experiment [7] was “inactive” throughout. In addition, the call in experiment [6] and in experiment [8] was inactive.
As for `Cn1cc(NC(=O)c2cc(NC(=O)c3cc(NC=O)cn3C)cn2C)cc1C(=O)NCCC(=N)N`, the Potency entry in experiment [1], in experiment [2], in experiment [3], in experiment [4], in experiment [5] and in experiment [7] was “inactive” in each case. For the same molecule, the call in experiment [6] and in experiment [8] was inactive.
Consider `CC1(C)C2CC[C@]3(C)[C@H](C(=O)C=C4[C@@H]5C[C@@](C)(C(=O)O)CC[C@]5(C)CC[C@]43C)[C@@]2(C)CC[C@@H]1O[C@H]1O[C@H](C(=O)O)[C@@H](O)[C@H](O)[C@H]1O[C@@H]1O[C@H](C(=O)O)[C@@H](O)[C@H](O)[C@H]1O` (some centres undefined), for which the Potency entry in experiment [1], in experiment [2], in experiment [3], in experiment [4], in experiment [5] and in experiment [7] was “inactive” in each case. Further, the molecule was called inactive in experiment [6] and in experiment [8].
As to `S=C1SCN(Cc2ccccc2)CN1Cc1ccccc1`, the Potency entry in experiment [1], in experiment [2], in experiment [3], in experiment [4], in experiment [5] and in experiment [7] was “inactive” in each case. Also, the molecule was classed as inactive in experiment [6] and in experiment [8].
Consider `C=C1C(=C/C=C2\CCC[C@]3(C)[C@@H]([C@H](C)/C=C/[C@H](C)C(C)C)CC[C@@H]23)C[C@@H](O)C[C@@H]1O`, for which the Potency result in experiment [1], in experiment [2], in experiment [3], in experiment [4], in experiment [5] and in experiment [7] was “inactive” each time. Besides, the outcome in experiment [6] and in experiment [8] was inactive.
As for `O=C1c2ccccc2C(=O)C1c1ccc(Cl)cc1`, the Potency entry in experiment [1], in experiment [2], in experiment [3], in experiment [4], in experiment [5] and in experiment [7] was “inactive” throughout. Also, the molecule was classed as inactive in experiment [6] and in experiment [8].
On to `O=C(CCCN1CCC(C(=O)c2ccc(F)cc2)CC1)c1ccc(F)cc1`, for which the Potency entry in experiment [1], in experiment [2], in experiment [3], in experiment [4], in experiment [5] and in experiment [7] was “inactive” throughout. Also, the molecule was classed as inactive in experiment [6].
Take `CC1CCCC1`: the Potency result in experiment [1], in experiment [2], in experiment [3], in experiment [4], in experiment [5] and in experiment [7] was “inactive” throughout. Also, the call in experiment [6] and in experiment [8] was inactive.
Take `Cn1c(O)c(N=NC(N)=S)c2ccccc21`: the Potency result in experiment [1], in experiment [2], in experiment [3], in experiment [4], in experiment [5] and in experiment [7] was “inactive” each time. In addition, the outcome in experiment [6] and in experiment [8] was inactive.
Take `CC(O)[C@H]1CC[C@H]2[C@@H]3CC[C@@H]4C[C@@H](O)CC[C@]4(C)[C@H]3CC[C@]12C` (some centres undefined): the Potency result in experiment [1], in experiment [2], in experiment [3], in experiment [4], in experiment [5] and in experiment [7] was “inactive” throughout. Further, the call in experiment [6] and in experiment [8] was inactive.
For the molecule `C[C@H](N)C(=O)N[C@@H](C)P(=O)(O)O`, the Potency result in experiment [1], in experiment [2], in experiment [3], in experiment [4], in experiment [5] and in experiment [7] was “inactive” each time. Further, the molecule was classed as inactive in experiment [6] and in experiment [8].
As for `CCc1ccc(S(=O)(=O)O)cc1`, the Potency entry in experiment [1], in experiment [2], in experiment [3], in experiment [4], in experiment [5] and in experiment [7] was “inactive” each time. The result in experiment [6] and in experiment [8] was inactive.
For `O=C(CCCN1CCC(n2c(=S)[nH]c3ccccc32)CC1)c1ccc(F)cc1`, the Potency result in experiment [1], in experiment [2], in experiment [3], in experiment [4], in experiment [5] and in experiment [7] was “inactive” in each case. Further, the call in experiment [6] and in experiment [8] was inactive.
On to `OCC(S)CS` (centres undefined), for which the Potency entry in experiment [1], in experiment [2], in experiment [3], in experiment [4], in experiment [5] and in experiment [7] was “inactive” in each case. Moreover, the outcome in experiment [6] and in experiment [8] was inactive.
With `CC(=O)N[C@@H](CC(=O)N[C@@H](CCC(=O)O)C(=O)O)C(=O)O`, the Potency result in experiment [1], in experiment [2], in experiment [3], in experiment [4], in experiment [5] and in experiment [7] was “inactive” each time. Besides, the result in experiment [6] and in experiment [8] was inactive.

(Values after PubChem BioAssay (Tox21).)
